Screening data from PubChem BioAssay.
Hits are enriched below; roughly 1.1% of the tested compounds scored in any of these assays.
BJeLR viability: kills HRASV12-expressing BJeLR cells; inhibition, % (no concentration beside the values); 300,000 tested, 0.17% active; BJeLR (HRASV12) viability, CellTiter-Glo ATP luminescence, 48 h; in the data active = inhibition above about 50%
RecA intein inh: inhibitors of M. tuberculosis RecA intein splicing | cell-free RecA intein splicing, fluorescence | 290,000 tested, 0.75% active | P9WHJ3 | inhibition, % (no concentration beside the values); in the data active = inhibition above about 30%;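 note: 0% = vehicle wells and 100% = reference inhibitor control wells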
Yp Topo-I inh: inhibitors of Yersinia pestis topoisomerase I; Y. pestis Topo-I cleavage product accumulation, plate reader; activity, % at 10 µM; 360,000 tested, 0.064% active; in the data active = activity above about 50%, passing the limit was not always enough
Mtb BioA inh: blocks M. tuberculosis BioA enzyme activity; purified M. tuberculosis BioA enzyme, plate reader; inhibition, % at 9.99 µM; 360,000 tested, 0.096% active; in the data active = inhibition above about 40%
Mtb bLac sens: beta-lactam sensitization of Mtb H37Rv; M. tuberculosis H37Rv growth with meropenem, percent inhibition; inhibition, % at 25 µM; 330,000 tested, 0.27% active;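 note: growth measured after seven days incubation then overnight dye step; 0% = bacteria only wells and 100% = bacteria with antibiotic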
CCHF vOTU inh: blocks the CCHF virus ovarian tumor domain protease; CCHFV vOTU protease, Pep-AMC fluorescence; inhibition, % at 11.5 µM; 370,000 tested, 0.55% active; in the data active = inhibition above about 30%; note: 0% = vehicle wells with enzyme and 100% = no enzyme wells
GFP chromophore: counter-screen: blocks GFP chromophore formation; shares compounds with RecA intein inh; cell-free GFP chromophore formation, fluorescence; EC50, µM; 2,100 tested, 83% active; AID 434968
Numbers without * were called inactive; ? = inconclusive; nt = no result shown. Unless noted, the rule behind the calls is not given here.

SMILES	BJeLR viability	RecA intein inh	Yp Topo-I inh	Mtb BioA inh	Mtb bLac sens	CCHF vOTU inh	GFP chromophore
Cc1nn(-c2ccccc2)c(Cl)c1CN(C(=O)CCl)c1cccc2ccccc12	5	67*	20	nt	nt	-1	6.3*
CCC(C)[C@H](NC(=O)NC1CCN(Cc2ccccc2)CC1)C(=O)OC (stereo partly specified)	-5	38*	-2	-2	0	-12	>38
COc1ccc(S(=O)(=O)N(C)C[C@H]2OCCCC[C@@H](C)Oc3ccc(NC(=O)CCC(F)(F)F)cc3C(=O)N([C@H](C)CO)C[C@H]2C)cc1	nt	nt	nt	-2	nt	nt	nt
COc1ccc(C(=O)Nc2ccc3c(c2)OC[C@@H](C)N(C)C[C@H](C)[C@@H](OC)CN(C)C3=O)cc1	nt	nt	nt	-1	nt	nt	nt
CCC(=O)N(CC)C1=C(O)c2ccccc2C(=O)C1=O	1	73*	-1	nt	-7	11	12*
CC(=O)c1coc2c1cc(O)c1ccccc12	-2	4	-5	1	?	0	nt
CCCN1C[C@@H](C)[C@@H](OC)CN(C)C(=O)c2ccc(NS(=O)(=O)c3ccccc3)cc2OC[C@@H]1C	nt	nt	nt	-3	nt	nt	nt
COc1ccc(CC2=CC(=O)c3ccccc3C2=O)cc1	23	77*	-2	-1	100	3	8.5*
CCN(CC)c1ccc(/C=C2/C(=O)N(c3ccc([N+](=O)[O-])cc3)N=C2N2CCOCC2)cc1	-1	-7	nt	nt	15	nt	nt
O=C(C[C@H]1CC[C@@H]2[C@H](COC[C@H](O)CN2Cc2cc(F)ccc2F)O1)NCc1ccc(Cl)cc1	nt	nt	nt	5	nt	nt	nt
CCCNC(=O)N1[C@H](C#N)[C@H](c2ccc(C#Cc3ccc(F)cc3)cc2)[C@@H]1CO	nt	nt	nt	-2	nt	nt	nt
C#CCOC(=O)c1ccccc1C(=O)n1nnc2ccccc21	-1	51*	9	-1	31	-6	35*
COc1ccc(S(=O)(=O)N[C@H]2CC[C@H](CC(=O)O)O[C@H]2CO)cc1	nt	nt	nt	2	nt	nt	nt
Cc1[nH]nc2c1C1(CCOCC1)C(C#N)=C(N)O2	2	78*	2	-1	-8	nt	13*
CCc1[nH]nc2c1C(c1ccc(Br)s1)C(C#N)=C(N)O2 (stereo unspecified)	nt	nt	-1	3	8	0	nt
CCOC(=O)N1C(=O)[C@@](c2ccc(Cl)cc2)(C(C)C)N1C(=O)OCC	1	49*	43	2	1	-1	33*
COc1ccc(C(c2c(C)[nH]n(-c3ccccc3)c2=O)c2c(C)[nH]n(-c3ccccc3)c2=O)cc1OC	-3	98*	-7	3	7	84*	1.3*
Cc1csc(N/N=C/c2ccc([N+](=O)[O-])cc2)n1	14	-2	-7	-1	-2	6	nt
Cc1nc2ccc(NC(=O)c3ccco3)cc2nc1C	nt	0	2	nt	-3	0	nt
Cc1ccc(S(=O)(=O)/N=C(\N)Nc2nc(C)c3ccc(C)cc3n2)cc1	-5	0	12	nt	38	0	nt
Clc1ccc(OCCCn2ccnc2)c(Br)c1	-3	1	8	nt	69	-5	nt
O=S(=O)(Nc1ccc(-n2cnnn2)cc1)c1ccc(F)c(F)c1F	2	30*	1	-1	-1	11	>38
COc1ccccc1NC1=C(N2CCCCC2)C(=O)c2ccccc2C1=O	23	79*	-17	nt	1	nt	17*
CC(C)NC(=O)Nc1ccc2c(c1)C(=O)N(C)[C@H]1CC[C@H](CC(=O)Nc3ccccc3)O[C@H]1CO2	nt	nt	nt	8	nt	nt	nt
Cc1ccc(S(=O)(=O)Nc2ccc3c(c2)C(=O)N([C@@H](C)CO)C[C@H](C)[C@@H](CN(C)C(=O)CCCN(C)C)OCCCC[C@H](C)O3)cc1	nt	nt	nt	0	nt	nt	nt
SMILES	BJeLR viability	RecA intein inh	Yp Topo-I inh	Mtb BioA inh	Mtb bLac sens	CCHF vOTU inh	GFP chromophore
CC(C(=O)Nc1cccnc1)N1C(=O)c2ccccc2C1=O (stereo unspecified)	14	-1	-2	4	6	-12	nt
CN1CCN2c3ccc(N)cc3CC3(C(=O)NC(=O)NC3=O)C2C1 (stereo unspecified)	-9	55*	11	-1	nt	2	>38
CCOC(=O)c1nnn(-c2nonc2-n2cccc2)c1CCl	11	70*	-4	nt	88	6	12*
N#C/C(=C/c1ccncc1)c1nc2ccccc2s1	-15	74*	-7	nt	-3	3	22*
CN(CCC#N)C(=O)Cn1nc(Cc2ccncc2)c2ccccc2c1=O	6	49*	1	0	2	-7	>38
CC1=NN(Cc2ccccc2)C(=O)C1C(c1ccncc1)C(C#N)C#N (stereo unspecified)	1	68*	12	nt	-2	4	18*
C[C@H](CO)N1C[C@H](C)[C@@H](CN(C)C(=O)c2ccccc2)OCCCC[C@H](C)Oc2ccc(NS(C)(=O)=O)cc2C1=O	nt	nt	nt	-2	nt	nt	nt
O=C(C[C@@H]1C=C[C@H](NC(=O)Cc2cccnc2)[C@@H](CO)O1)Nc1ccccc1	nt	nt	nt	-1	nt	nt	nt
CN1C(=O)N(C)C(=O)C2(Cc3cc(N)ccc3N3CCN(c4ccccc4F)CC32)C1=O (stereo unspecified)	0	10	nt	nt	3	7	nt
Cc1cc(C)cc(OC(=O)CS(=O)c2ccc(C(F)(F)F)cc2[N+](=O)[O-])c1 (stereo unspecified)	-5	43*	-4	0	77	9	6.3*
O=C1C(Cl)=C(N2CCCCCC2)C(=O)N1c1ccccc1	-7	36*	10	3	-3	13	28*
C[C@@H]1CN([C@H](C)CO)S(=O)(=O)c2ccc(C#Cc3ccc(F)cc3)cc2O[C@@H]1CN(C)S(=O)(=O)c1ccc(F)cc1	nt	nt	nt	-3	nt	nt	nt
COCCN1C(=O)CSCC1(C)C(=O)Nc1c(C)cccc1C (stereo unspecified)	nt	nt	nt	nt	nt	1	nt
O=C1CCN(S(=O)(=O)c2ccccc2)N1	-1	43*	2	0	-1	-25	33*
COc1cc(C(c2c(C)[nH][nH]c2=O)c2c(C)[nH][nH]c2=O)cc(Br)c1OC	-12	99*	-3	0	-13	-6	0.63*
COc1ccc(OCC(=O)Nc2ccc(NC(=O)c3cccs3)c(OC)c2)cc1	-6	-1	3	0	-6	4	nt
O=C(C[C@H]1C[C@@H]2c3cc(NC(=O)C4CCOCC4)ccc3O[C@@H]2[C@H](CO)O1)NCc1ccc2c(c1)OCO2	nt	nt	nt	0	nt	nt	nt
C/C(CC(=O)Nc1ccccn1)=N\NC(=O)Cc1cccc2ccccc12	3	87*	-10	0	4	-3	8.6*
CC=Cc1ccc2n(c1=O)C[C@@H]1[C@@H](CO)[C@H](C(=O)N[C@@H](C)c3ccccc3)[C@H]2N1Cc1cccnc1 (mixture of isomers)	nt	nt	nt	0	nt	nt	nt
COC(=O)[C@@]1(Cc2ccccc2)[C@@H]2C(=CC(=O)[C@H]2CC(=O)C(=O)N(C)C)CN1C(=O)c1ccccc1	-8	70*	5	0	-7	nt	16*
O=C(C[C@H]1C=C[C@H](NS(=O)(=O)c2ccc(F)cc2)[C@@H](CO)O1)NCCN1CCCCC1	nt	nt	nt	1	nt	nt	nt
CO[C@H]1CN(C)C(=O)c2ccc(NC(=O)c3cnccn3)cc2OC[C@H](C)N(C(=O)C2CC2)C[C@@H]1C	nt	nt	nt	1	nt	nt	nt
